High-throughput results from PubChem.
Rows were chosen to be rich in hits. Some 2.8% of all compounds tested hit in one or more screens of this group.
IDE inh – inhibitors of human insulin-degrading enzyme in cells. P14735. HEK cells, FAbetaB cleavage, fluorescence polarization. inhibition, % at 5.59 µM. hit rate 0.41% among 320,000. AID 434962;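 active means percent inhibition above the average of all tested compounds plus 3 SD, set per screening campaign, cut at about 16% in these data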;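 further: IDE supplied by intact live HEK cells; FP after avidin binding of uncleaved biotin substrate so inhibition keeps polarization high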
IDE act – IDE (human) activation, cell-based; P14735; HEK cells, FAbeta-B cleavage, fluorescence polarization; 0% vehicle, 100% cell-free pure enzyme wells; activation, % at 5.96 µM; hit rate 0.073% among 340,000; AID 493087;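 active means activation above the mean of all tested compounds plus 3 SD, set per screening campaign, cut at about 17% in these data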
PP5 inh – blocks human protein phosphatase 5 activity | P53041 | purified PP5c, OMFP substrate fluorescence | inhibition, % at 6.7 µM | hit rate 0.18% among 320,000;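 active means inhibition above the campaign's mean inhibition across all tested compounds plus 3 SD, cut at about 9.5% in these data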
PP1 inh – PP1-alpha (human) inhibition in PP5 counter-screen | P62136 | inhibition, % at 6.7 µM | purified PP1alpha, OMFP fluorescence | hit rate 0.9% among 320,000;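 active means inhibition above the mean inhibition of all tested compounds plus 3 SD, computed separately for each screening campaign, cut at about 15% in these data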
Granule exo inh – blocks lytic granule exocytosis; hit rate 0.66% among 360,000; AID 651702; TALL-104 LAMP-1 surface exposure, flow cytometry; cells stimulated with thapsigargin and PMA; inhibition, % at 10 µM;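 active means inhibition above about 55%, limit read from the data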
SKKanGAS inh – SKKanGAS growth inhibition | inhibition, % at 7.5 µM | hit rate 1.3% among 300,000 | S. pyogenes SKKanGAS, kanamycin growth, BacTiter-Glo, 6 h;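 active means mean replicate score, as percent of positive control median, at least 50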;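 further: strain carries kanamycin resistance gene driven by streptokinase promoter and grows in 40 µg/ml kanamycin; loss of luminescence reflects streptokinase promoter inhibition or plain growth inhibition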
Numbers stand for hits.

For CSc1cccc(NC(=O)OC2CCCCCCCCCCC2)c1 the results were IDE inh inactive, IDE act inactive, PP5 inh inactive, PP1 inh inactive, Granule exo inh inactive and SKKanGAS inh 66.
For Oc1c(Cl)cccc1C=Nc1cc(C(F)(F)F)ccc1N1CCCC1 the results were IDE inh inactive, IDE act inactive, PP5 inh inactive, PP1 inh inactive, Granule exo inh inactive and SKKanGAS inh inactive.
COc1cc(/C=C/C(=O)c2ccc3c(c2)OCCO3)cc(Br)c1OCC(=O)N(C)C was read as IDE inh inactive, IDE act inactive, PP5 inh inactive, PP1 inh inactive, Granule exo inh 102 and SKKanGAS inh inactive.
Screening CC1SC(C)C(=O)N(CC(=O)NC2CCCCC2)C1=O (centres undefined) returned IDE act inactive and Granule exo inh inactive.
For CCC(C)Sc1cc(-c2nc3ccccn3c2NC2CCCCC2)ccc1OC (centres undefined) the results were IDE inh inactive, IDE act inactive, PP5 inh inactive, PP1 inh inactive, Granule exo inh inactive and SKKanGAS inh 87.
`O=c1c2ccccc2oc2cc(-c3ccc4[nH]ccc4c3)ccc12` gave IDE inh inactive, IDE act inactive, PP5 inh inactive, PP1 inh inactive, Granule exo inh inactive and SKKanGAS inh 57.2.
For COc1ccc(O)c(C(=O)CC(=O)c2ccccc2C)c1 the results were IDE inh inactive, IDE act inactive, PP5 inh inactive, PP1 inh inactive, Granule exo inh inactive and SKKanGAS inh 60.
`COc1cc(CCC(=O)OCC(=O)N2CCc3ccccc32)cc(OC)c1OC` gave IDE inh inactive, IDE act inactive, PP5 inh inactive, PP1 inh 17, Granule exo inh inactive and SKKanGAS inh inactive.
For CN1C(=O)[C@H]2[C@@H](c3ccccc3)N[C@]3(CCCN(Cc4ccc(F)cc4)C3=O)[C@H]2C1=O the results were Granule exo inh inactive.
Screening Cc1sc(NC(=O)C2C3C=CC(C3)C2C(=O)O)c(C(N)=O)c1-c1ccc(C(C)C)cc1 (centres undefined) returned IDE inh inactive, IDE act inactive, PP5 inh inactive, PP1 inh inactive, Granule exo inh inactive and SKKanGAS inh 52.7.
Screening Cc1onc(-c2ccccc2)c1C(=O)NNC(=O)c1ccccc1O returned IDE inh inactive, IDE act inactive, PP5 inh inactive, PP1 inh inactive, Granule exo inh inactive and SKKanGAS inh inactive.
Screening COc1ccc(CN(C(=O)Cc2c[nH]c3ccccc23)C(C(=O)NC2CCCCC2)c2ccc(C)o2)cc1 (centres undefined) returned IDE inh inactive, IDE act inactive, PP5 inh inactive, PP1 inh 16.9, Granule exo inh inactive and SKKanGAS inh inactive.
Screening Clc1ccc(OCc2nc(-c3ccccn3)no2)c(Br)c1 returned IDE inh inactive, IDE act inactive, PP5 inh inactive, PP1 inh inactive, Granule exo inh inactive and SKKanGAS inh inactive.
`Cn1c(=O)c2cc(NC(=O)NCCc3ccccc3)ccc2n1Cc1ccc(F)cc1` gave Granule exo inh inactive.
`CCC(=O)N1N=C(c2c(O)n(C)c(=O)n(C)c2=O)CC1c1ccccc1` (centres undefined) gave IDE inh inactive, IDE act inactive, PP5 inh inactive, PP1 inh inactive, Granule exo inh inactive and SKKanGAS inh 75.
For CC(C)c1ccc(NC2CCCN(C(=O)c3ccnn3C)C2)cc1 (centres undefined) the results were IDE inh inactive, IDE act inactive, PP5 inh inactive, PP1 inh inactive, Granule exo inh inactive and SKKanGAS inh inactive.
Screening NCCCC[C@H]1CNC(=S)N1CCc1cccc(F)c1 returned IDE inh inactive, IDE act inactive, PP5 inh inactive, PP1 inh inactive, Granule exo inh inactive and SKKanGAS inh inactive.
Screening O=C(COC(=O)/C=C/c1ccc(OC(F)F)cc1)NC1CCCCCC1 returned IDE inh inactive, IDE act inactive and Granule exo inh inactive.
Cc1c(N/N=C(\C#N)C(=O)c2ccccc2)c(=O)n(-c2ccccc2)n1C was read as IDE act inactive, Granule exo inh inactive and SKKanGAS inh 65.2.
Screening O=C(Cc1ccc(Br)cc1)NC1CCSC1=O (centres undefined) returned IDE inh inactive, IDE act inactive, PP5 inh inactive, PP1 inh inactive, Granule exo inh inactive and SKKanGAS inh inactive.
